IL1B secr inh = inflammasome signaling inhibition, IL-1 beta readout; THP-1 LPS/ATP IL-1B secretion, AlphaLISA, 16 h; active compounds read low; activity change, % at 57.5 µM; 360,000 compounds, 4.7% hits; in the data active = activity change below about -50%; inconclusive = mostly about -30% to -49%
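Secreted IL-1B measured by AlphaLISA bead assay after 16 h compound exposure of THP-1 cells; compounds (final up to 57.5 uM) added 1 h before LPS (250 ng/mL) and ATP (1.25 mM) stimulation; lower signal means less secretion.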
HT1080 IDH1KD tx = kills HT-1080 cells with IDH1 knockdown; HT-1080 IDH1 knockdown viability, ATP luminescence, 48 h; Potency, µM (titrated, usually from 46.1 µM), most hits filed as cytotoxic; 360,000 compounds, 2% hits; AID 686971
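HT-1080-IDH1KD cells (IDH1 knocked down), 750/well in RPMI with 5% FBS, treated with compound 48 h at 37 degrees C. Viability by CellTiter-Glo luminescence, normalised to DMSO and no-cell wells; concentration-response curves classed.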
DT40 TDP1 CPT = DT40-hTDP1 cell growth loss with CPT. 420,000 compounds, 12% hits. AID 686979. chicken DT40 Tdp1-/-;hTDP1 cells + 20 nM CPT, ATP luminescence, 48 h. Potency, µM (doses to about 46.2 µM), actives largely listed as inhibitors; also: nearly all actives have a fitted effect of over 55% in size
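Chicken DT40 Tdp1-/- cells complemented with human TDP1, 400 cells/well, exposed to compounds plus 20 nM camptothecin for at least 48 h at 37 C; viability read as ATP content by CellTiter-Glo luminescence.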
TDP1 cell noCPT = qHTS for Inhibitors of human tyrosyl-DNA phosphodiesterase 1 (TDP1): qHTS in cells in absence of CPT; 420,000 compounds, 15% hits; Potency, µM (top dose mostly 46.2 µM), usual class: inhibitors; DT40 Tdp1-/- hTDP1 cells, no CPT, ATP luminescence, 48 h; also: nearly all actives have a fitted effect of over 55% in size
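Stably hTDP1-transfected Tdp1-null chicken DT40 cells were treated with library compounds minus camptothecin and grown for at least 48 hr at 37 °C, after which cellular ATP was quantified by luminescence.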
ALOX12 inh = inhibitors of human 12S-lipoxygenase ALOX12. P18054. purified 12hLO, xylenol orange hydroperoxide absorbance. Potency, µM (titrated, usually from 108 µM), hits mostly inhibitors. 580,000 compounds, 1.1% hits
Target sequence (P18054 whole entry, looked up): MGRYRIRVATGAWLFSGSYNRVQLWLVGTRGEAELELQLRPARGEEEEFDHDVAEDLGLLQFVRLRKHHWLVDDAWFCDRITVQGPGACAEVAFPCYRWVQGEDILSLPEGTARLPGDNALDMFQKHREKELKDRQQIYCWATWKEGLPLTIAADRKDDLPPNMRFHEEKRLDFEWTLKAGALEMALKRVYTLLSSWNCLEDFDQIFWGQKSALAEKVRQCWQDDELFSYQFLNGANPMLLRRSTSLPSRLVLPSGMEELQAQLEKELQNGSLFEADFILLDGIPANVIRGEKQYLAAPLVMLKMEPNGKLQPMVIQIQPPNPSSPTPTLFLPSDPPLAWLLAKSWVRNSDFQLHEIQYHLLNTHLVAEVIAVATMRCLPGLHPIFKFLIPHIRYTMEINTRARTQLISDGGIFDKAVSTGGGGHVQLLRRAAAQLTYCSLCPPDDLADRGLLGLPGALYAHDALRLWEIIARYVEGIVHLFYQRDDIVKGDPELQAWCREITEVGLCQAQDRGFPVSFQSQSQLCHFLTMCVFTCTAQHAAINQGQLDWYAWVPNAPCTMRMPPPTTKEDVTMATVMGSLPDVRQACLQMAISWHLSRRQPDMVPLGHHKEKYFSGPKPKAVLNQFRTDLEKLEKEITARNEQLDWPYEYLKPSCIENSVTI
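Hydroperoxide product was detected by ferrous iron/xylenol orange as the 573 to 405 nm absorbance ratio. Arachidonic acid at 40 uM (final) was turned over for 30 min at room temperature by 150 nM human 12hLO, pH 7.0 Hepes buffer, after 15 min compound preincubation.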
HT1080-NT tox = kills 2HG-producing HT-1080-NT fibrosarcoma cells; HT-1080-NT fibrosarcoma viability, CellTiter-Glo ATP luminescence, 48 h; Potency, µM (highest dose often 46.1 µM), hits mostly cytotoxic; 360,000 compounds, 1.6% hits;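 also: NT is the 2HG producing partner of a matched IDH1 knockdown line; nearly all actives have a fitted effect of over 55% in size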
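750 cells/well, RPMI + 5% FBS; 2 h settle, compound pin-transfer, 48 h at 37 degrees C. CellTiter-Glo 10 min RT, luminescence. Normalized to DMSO and media-only wells.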
Hits are given with their value; – = inactive; ? = inconclusive; · = not tested or not shown; [ ] = dose if it differs, or a comment. Only a selection was taken, and hits are over-represented in it overall. Unless noted, calls follow the shape of the dose curve; as a rule, active = well fitted curve in the direction sought with a large enough effect; inconclusive = small, poorly fitted or top-dose-only effect, or another doubt; inactive = no such curve, though single readings can be large; an effect the other way counts as inactive or inconclusive.

SMILES	IL1B secr inh	HT1080 IDH1KD tx	DT40 TDP1 CPT	TDP1 cell noCPT	ALOX12 inh	HT1080-NT tox
O=C(O)c1cccc(-c2cc3ccccc3oc2=O)c1	·	·	·	·	–	·
Cc1ccc2c(CN3CCN(Cc4ccccc4)CC3)cc(=O)oc2c1	–	–	–	–	–	–
CN(C)S(=O)(=O)c1ccc(/C(O)=C2/C(=O)C(=O)N(CCN3CCCCC3)C2c2cccnc2)cc1 (stereo not given)	–	–	?	–	?	–
Cc1ccc2ccc3cc(C(=O)Nc4ccc(C)c(F)c4)nc3c2[nH]1	·	·	?	16.4µM	–	·
O=C(Nc1nc(-c2ccccc2)cs1)c1cccc([N+](=O)[O-])c1	-79	–	?	?	–	–
COc1ccccc1CNC(=O)c1cc2c(s1)CCN(C(=O)c1ccc(C)cc1)C2	·	·	·	·	–	·
CC1SCC(NC(=O)c2cccc(Cl)c2)CS1 (stereo not given)	–	–	15µM	12µM	–	–
CCc1ccc(-n2c(=O)c3c4c(sc3n(Cc3cc(=O)n5c(C)cccc5n3)c2=O)CCC4)cc1	·	·	?	12µM	–	·
CCCCOc1ccc(Br)cc1/C(C)=N/NC1=NCCN1	-113	6.5µM	4.6µM	4.1µM	?	8.2µM
Cc1noc(C)c1-c1cc(NCCN2CCOCC2)ncn1	·	·	–	–	39.8µM	·
O=C(NCCc1ccc(Cl)cc1)c1ccc(Cn2c(=O)c3cccn3c3cccnc32)cc1	·	·	?	14.6µM	–	·
COc1ccc(NC(=O)c2cccnc2NCCc2ccccc2)cc1	–	–	20.6µM	?	44.7µM	–
Cc1cccnc1CNC[C@H]1O[C@@H]2C[C@@H](CC(=O)NC(C)C)O[C@@H]2[C@@H]1O	·	·	·	·	–	·
CCCCCCCNC1=CC(=O)CC(c2ccccc2)C1 (stereo not given)	–	16.4µM	6.51µM	5.8µM	–	?
COc1ccccc1-c1noc(CCC(=O)Nc2cccc(C)c2)n1	–	–	?	?	?	–
CCOc1ccc2[nH]c3c(NCCN(CC)CC)ncnc3c2c1	-96.1	?	–	–	–	?
O=c1c2cc([N+](=O)[O-])ccc2nc(CN2CCN(c3ccccn3)CC2)n1-c1ccccc1F	–	–	?	14.6µM	–	–
CCN(CC)C(=O)Oc1ccc2ccccc2c1Br	-60	?	–	?	–	?
CCCCCCN1C[C@H](n2cc(C3CC3)nn2)[C@@H](O)C[C@@H]1c1ccc(OC)cc1	–	–	?	20.6µM	?	–
CN1CCN(C(=O)C2CCCN(S(=O)(=O)c3ccccc3)C2)CC1 (stereo not given)	–	–	–	–	?	–
Cc1ccc(NC(=S)N/N=C/c2c(C)[nH]c3ccccc23)cc1	–	?	?	29µM	32µM	?
CCCn1c(=O)c2c(nc(-n3nc(C)cc3C)n2CC)n(C)c1=O	·	·	·	·	–	·
CCN(CC)CCCNC(=S)N1CCN(c2nc(-c3ccc(F)cc3)cs2)CC1	-58	8.2µM	15µM	6.5µM	?	21µM
CC1=NN(c2ccccc2)C(=O)/C1=C/N(C)C	–	–	?	–	–	–
COc1ccc(C(=O)N/N=C/c2ccc(OC)c(COc3ccc(F)cc3)c2)cc1	–	–	?	?	–	–
SMILES	IL1B secr inh	HT1080 IDH1KD tx	DT40 TDP1 CPT	TDP1 cell noCPT	ALOX12 inh	HT1080-NT tox
Cc1cc(C(=O)C[N+]2(C)CCOCC2)c(C)n1-c1ccc(Br)cc1	-69.2	–	?	?	–	–
CC(C)(C)c1ccc(OCC(=O)NCc2ccco2)c(Br)c1	–	?	–	23.1µM	–	?
C[C@@H]1CN([C@@H](C)CO)C(=O)c2cc(NC(=O)Nc3ccc(F)cc3)ccc2O[C@@H]1CN(C)Cc1ccc(Oc2ccccc2)cc1	–	16.4µM	?	20.6µM	?	?
Cn1c(=O)c2cc(NC(=S)NC3CCCCC3)ccc2n1Cc1ccc(F)cc1	–	–	–	?	?	–
COc1ccccc1Cc1c(-c2ccco2)nc2c3ccccc3ccn12	–	?	23.1µM	16.4µM	?	?
O=C(Nc1ccsc1C(=O)NC1CCCCC1)c1ccccc1	–	–	?	20.6µM	–	–
CC(C)CCNC(=O)c1ccc(OC2CCN(S(=O)(=O)N(C)C)CC2)cc1	–	–	?	?	–	–
Clc1ccccc1CN(Cc1ccccc1)c1ncnc2nc[nH]c12	-84.3	?	–	–	–	–
COc1cccc(C(=O)CN2CCN(S(=O)(=O)c3ccc(Cl)cc3)CC2)c1	·	·	?	?	56.2µM	·
CC1(C)Cc2c(cnn2-c2ccccc2)C(=O)/C1=N\NC(=O)c1ccncc1	–	–	18µM	?	–	–
CCOc1ccc2oc(C(=O)NNC(=O)c3ccccc3O)c(C)c2c1	–	–	?	26µM	–	?
O=[N+]([O-])c1cccc(/C=N/Nc2cc(Cl)nc(-c3ccccc3)n2)c1	-77	–	?	21µM	–	–
CCCCN(CC)CCNC(=S)Nc1ccc2nc(N3CCN(C)CC3)cc(C)c2c1	-54.6	?	?	18.4µM	–	25.9µM
CC1CCc2c(cc(-c3ccccc3)n2-c2ccc(C(=O)NC(C)C)cc2)C1 (stereo not given)	·	·	?	21µM	–	·
Cc1cccc(-n2c(Cc3ccccc3)nnc2SCc2nc(-c3cccs3)no2)c1	·	·	?	?	–	·
COc1ccc(S(=O)(=O)N2CCC3(CC2)OCCN3S(=O)(=O)c2ccc(OC)cc2)cc1	–	–	?	?	–	–
CCOC(=O)CNC(=O)CNC(=O)c1ccc(OCC(C)C)cc1	–	–	?	21µM	–	–
Cn1c(=O)c2c(ncn2CC(=O)OCC(=O)NC(=O)c2ccccc2)n(C)c1=O	·	·	·	·	–	·
Cc1ccc(Cc2c(-c3ccc(C)cc3)nc3ccc(Br)cn23)cc1	–	–	20.6µM	23.1µM	10µM	?
CC(C)C[C@H](NC(=O)c1[nH]cnc1C(=O)Nc1ccccc1)C(=O)OC(C)(C)C	–	?	25.9µM	?	?	?
O=C(COCc1cc(-c2cccs2)on1)N1CCN(c2cccc(Cl)c2)CC1	·	·	23µM	12µM	?	·
CCc1ccccc1OCC(=O)Nc1cc(S(=O)(=O)N(CC)CC)ccc1N1CCOCC1	–	–	20.6µM	16.4µM	–	–
CS(=O)(=O)N1CCN2C(=O)N(Cc3cccnc3)C[C@H]2C1	·	·	·	·	–	·
Cc1ccc2ccc3cc(C(=O)N4CCN(c5ccccc5F)CC4)nc3c2[nH]1	·	·	?	16.4µM	–	·
CN(C)S(=O)(=O)c1cccc(NC(=O)c2ccc(S(=O)(=O)N3CCCCC3)cc2)c1	–	–	?	?	–	–
CN(C)S(=O)(=O)N1CCC(Oc2ccc(C(=O)N3C[C@H]4CC[C@H]3C4)cc2)CC1	–	–	11.6µM	20.6µM	–	?
OCCN(CCO)CC(O)CN1c2ccccc2Sc2ccccc21 (stereo not given)	–	–	–	–	·	–
O=C(CCc1ccccc1)N1CCc2c([nH]c3ccccc23)C1c1ccc(Cl)cc1 (stereo not given)	·	·	16µM	26µM	–	·
Cc1cc(C(=O)NCc2ccncc2)c2ccccc2n1	·	·	·	·	–	·

Assay outcomes (PubChem BioAssay)
